Results reported in PubChem BioAssay (NCI).
This is part of a sample that, as a whole, favours compounds with a hit. Of some 83,000 tested, about 20% had one in any assay.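 Activity criterion: percent growth below 10, measured after cells in 96-well plates were exposed to a single compound concentration for 48 hours.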 A number with no mark means an inactive call. The source made the active and inactive calls.

Experiments:
Assay in all cases: NCI-60 one-dose screen, 48 h (100 = growth as untreated, 0 = no growth, -100 = all killed)
Settings in all cases: 10 µM unless noted
[1] = system: NCI-H23 lung
[2] = system: NCI-H226 lung
[3] = system: NCI-H322M lung
[4] = system: NCI-H460 lung
[5] = system: HOP-92 NSCLC
[6] = system: NCI-H522 lung
[7] = system: A549/ATCC NSCLC
[8] = system: 786-0 renal
[9] = system: COLO 205 colon
[10] = system: DU-145 prostate
[11] = system: K-562 leukemia
[12] = system: MALME-3M melanoma
[13] = system: MDA-MB-231 breast
[14] = system: RXF 393 renal
[15] = system: SF-268 CNS
[16] = system: SF-295 CNS
[17] = system: SF-539 CNS
[18] = system: UACC-257 melanoma
[19] = system: M14 melanoma
[20] = system: HOP-62 NSCLC

SMILES	growth [1]	growth [2]	growth [3]	growth [4] [%]	growth [5]	growth [6]	growth [7]	growth [8]	growth [9]	growth [10]	growth [11]	growth [12]	growth [13]	growth [14]	growth [15]	growth [16]	growth [17]	growth [18]	growth [19]	growth [20]
COc1ccc2[nH]c(O)c(N=NC(=O)COc3ccc(NC(=O)Nc4ccccc4)cc3)c2c1	20.2%	26.7%	37.2%	48.7	-9.25% (active)	21.1%	47.5%	8.04% (active)	53.6%	72.5%	46.3%	13.9%	12.9%	39%	41.8%	41.7%	-22.7% (active)	63.9%	41.7%	–
CCN1CCN(Cc2ccc(C(=O)Nc3cccc(C#Cc4cccc5[nH]nc(N)c45)c3)cc2C(F)(F)F)CC1	-82.6% (active)	-35.2% (active)	-95.2% (active)	–	-69.8% (active)	-59.9% (active)	-84.8% (active)	-98.5% (active)	-86.6% (active)	-41.8% (active)	–	-76.2% (active)	-90.8% (active)	-87.6% (active)	-61.6% (active)	-87.1% (active)	-97.4% (active)	-89.3% (active)	-95.2% (active)	-66.1% (active)
COc1ccc(/C=C/c2nc3ccccc3c(=O)n2CC(=O)Nc2ccc(Cl)cc2)cc1	60.7%	30.4%	88.8%	22.6	–	64.1%	23%	27.5%	74.6%	65.9%	66.6%	76.3%	48.8%	48.5%	61.4%	53%	-13% (active)	92.3%	77.8%	–
Cn1nc(C(F)(F)F)cc1-c1cc(Cl)c(COc2ccc(Cl)cc2)c(-c2ccc(Cl)c(C(F)(F)F)c2)c1O	-46.7% (active)	-39.5% (active)	6.41% (active)	–	–	-27.7% (active)	2.95% (active)	-63.5% (active)	-83.2% (active)	8.66% (active)	1.2% (active)	-52.4% (active)	–	-47.7% (active)	-0.375% (active)	-70.8% (active)	-77.9% (active)	-31.4% (active)	-67% (active)	-40.9% (active)
C=C1CC[C@@H]2[C@]3(C)COC(c4cn(-c5ccccc5)nc4-c4cccc([N+](=O)[O-])c4)O[C@@H]3CC[C@@]2(C)[C@@H]1C/C=C1/C(=O)OC[C@H]1O (stereo partly drawn)	-62.1% (active)	-48.6% (active)	90%	–	–	-79.3% (active)	30.7%	-35.8% (active)	-64.2% (active)	44.3%	-12.7% (active)	-67.6% (active)	–	-84.2% (active)	46%	-46.5% (active)	-96.4% (active)	-68% (active)	-51.2% (active)	10.8%
O=C(O)c1ccc(-c2ccc(/C=N/NC(=O)c3[nH]c4ccc(Br)cc4c3-c3ccccc3)s2)cc1	8.04% (active)	22.8%	20.4%	–	-4.63% (active)	-1.38% (active)	23.1%	16.5%	23.6%	28.2%	22.5%	-8.14% (active)	–	-24.4% (active)	21.1%	-11.9% (active)	1.96% (active)	44.3%	28.2%	28.5%
Cn1cc(-c2cc3nc(-c4cn(C)c5ncccc45)cc(N)n3n2)c2cc(Cl)ccc21	-66.6% (active)	1.56% (active)	-19.8% (active)	–	–	-85.1% (active)	-4.13% (active)	-90.4% (active)	-93.7% (active)	-15% (active)	-51.3% (active)	-97.4% (active)	-96.2% (active)	-84.2% (active)	-45% (active)	-81.5% (active)	-98.5% (active)	-76.5% (active)	-90.8% (active)	-94.2% (active)
Cc1ccc(-n2c(-c3cc4ccccc4nc3Cl)noc2=O)cc1	87.7%	77.7%	92.5%	–	70.6%	62.7%	85.7%	91.3%	103%	105%	30.6%	93.3%	63.6%	92.4%	86.7%	76.1%	84%	95%	72.7%	65.1%
COc1ccc(-c2nc3ccc(C(=O)NN4C(=O)c5ccc([N+](=O)[O-])cc5C4=O)cc3[nH]2)cc1	98%	79.9%	96.1%	100	81%	88.6%	93%	87.7%	105%	109%	102%	87.9%	90.1%	68.4%	105%	88.2%	91.1%	94.2%	93.7%	–
